# Assay: qHTS profiling of inhibitors of Plasmodium falciparum (DD2) proliferation (acoustic dispense)
# Conditions: P. falciparum Dd2 in erythrocytes, SYBR Green DNA, 72 h; at 49.8 µM (top of the series) unless noted
# Source text: Plasmodium falciparum is a virulent malarial parasite that kills 1-2 million people worldwide each year. Transmitted by mosquitoes, the sporozoite form of the parasite enters the blood stream to infect hepatocytes, where they become merozoites that infect red blood cells (erythrocytes). Within erythrocytes, merozoites begin a […] cycle of growth and division, after which the parasite is released to infect new red blood cells. Gametocytes, which form within erythrocytes as well, circulate in the bloodstream and are ingested by the mosquito, thereby completing the life cycle. To profile malarial isolates for differential chemical responses and to identify inhibitors of malarial growth, an assay that measures P. falciparum growth and replication within erythrocytes was employed. This assay uses a DNA binding fluorescent dye (SYBR Green) to detect parasite DNA following cell lysis. Because mature erythrocytes lack DNA, only Plasmodium-derived DNA is detected.
# The SYBR Green viability assay was adapted from a method described previously (Plouffe et al., 2008). For screening 3 ul culture medium was dispensed into 1536 well black clear bottom plates (Aurora Biotechnologies) using a Multidrop Combi (Thermo Fisher Scientific Inc.), 23 nL of compounds in DMSO were added by an acoustic dispenser (EDC Biosystems), and 5 ul of erythrocytes infected with P. falciparum (0.3% parasitemia, 2.5% hematocrit final concentration) were added. The plates were incubated at 37 C in a humidified incubator in 5% CO2 for 72 h, and 2 ul lysis buffer (20 mM Tris HCl, 10 mM EDTA, 0.16% saponin, 1.6% triton X, 10X SYBR Green I supplied as 10,000X […] by Invitrogen) was added to each well. The plates were mixed for 25 sec with gentle shaking and incubated overnight at room temperature in the dark. The following morning, fluorescence intensity at 485(14) nm excitation and 535(25) nm emission wavelengths was measured on an EnVision (Perkin Elmer) plate reader. Plate reads were normalized relative to the control inhibitor (0.29 uM artemisinin) and vehicle (DMSO) wells present on each plate and then corrected by an algorithm using vehicle-only control plates at the beginning and end of the compound plate stack.
row,Compound,"parasite growth, lower = inhibition"
1,CCCCCCCCCCOc1cc2c(=O)c(C(=O)OCC)c[nH]c2cc1OCC,1.27%
2,O=C1NC(=O)C(=Cc2ccc3nccc(-c4ccncc4)c3c2)S1,0.455%
3,C#Cc1cccc(Nc2ncnc3cc(OC)c(OCCCCCCC(=O)NO)cc23)c1,-0.648%
4,O[C@H](c1cc(C(F)(F)F)nc2c(C(F)(F)F)cccc12)[C@H]1CCCCN1,0.891% [at 23.2 µM]
5,COC(=O)[C@]12CCC(C)(C)C[C@@H]1[C@@H]1C(=O)C=C3[C@@]4(C)C=C(C#N)C(=O)C(C)(C)[C@@H]4CC[C@@]3(C)[C@]1(C)CC2,23.1%
6,Cc1cn(-c2cc(NC(=O)c3ccc(C)c(Nc4nccc(-c5cccnc5)n4)c3)cc(C(F)(F)F)c2)cn1,7.6%
7,CC[C@H]1OC(=O)[C@H](C)[C@@H](O[C@H]2C[C@@](C)(OC)[C@@H](O)[C@H](C)O2)[C@H](C)[C@@H](O[C@@H]2O[C@H](C)C[C@H](N(C)C)[C@@H]2O)[C@](C)(O)C[C@@H](C)CN(C)[C@H](C)[C@@H](O)[C@]1(C)O,9.84%
8,NC(=NCCCCCCN=C(N)N=C(N)Nc1ccc(Cl)cc1)N=C(N)Nc1ccc(Cl)cc1,3.29%
9,COc1ccc2nc3cc(Cl)ccc3c(Nc3cc(CN4CCCC4)c(O)c(CN4CCCC4)c3)c2n1,0.653%
10,COc1ccc(-c2nc(N3CCOCC3)c3sc(CN(C)c4ncc(C(=O)NO)cn4)cc3n2)cn1,0.651%
11,CN(C(=O)OC(C)(C)C)[C@@H](Cc1ccc(O[S+](=O)([O-])c2cccc3cnccc23)cc1)C(=O)N1CCN(C(=O)OCc2ccccc2)CC1,-0.325%
12,CO[C@H]1O[C@@H]2O[C@@]3(C)CC[C@@H]4[C@@H](C)CC[C@@H]([C@H]1C)[C@@]24OO3,-0.475%
13,COc1cc([C@@H]2c3cc4c(cc3[C@@H](O[C@@H]3O[C@@H]5CO[C@@H](c6cccs6)O[C@@H]5[C@H](O)[C@@H]3O)[C@H]3COC(=O)[C@H]23)OCO4)cc(OC)c1O,-0.345%
14,Cc1nc2cnc3ccc(C#Cc4cccnc4)cc3c2n1-c1ccc(C(C)(C)C#N)cc1,0.532%
15,C=CCNC1=C2C[C@@H](C)C[C@H](OC)[C@@H](O)[C@@H](C)C=C(C)[C@H](OC(N)=O)[C@@H](OC)C=CC=C(C)C(=O)NC(=CC1=O)C2=O,0.49%
16,CO[C@@H]1C(N(C)C(=O)c2ccccc2)C[C@H]2O[C@]1(C)n1c3ccccc3c3c4c(c5c6ccccc6n2c5c31)C(=O)NC4=O (stereo not given in full),10.1%
17,CC1(CN2CCC(n3c(=O)[nH]c4ccccc43)CC2)OCc2ccccc2-n2cccc21 (stereo not given),12.6%
18,CN[C@@H]1C[C@H]2O[C@@](C)([C@H]1OC)n1c3ccccc3c3c4c(c5c6ccccc6n2c5c31)C(=O)N[C@H]4O,0.898%
19,COc1ncnc(NS(=O)(=O)c2ccc(N)cc2)c1OC,114%
20,CS[C@H]1SC[C@@H]2C(=O)N(C)[C@H](C(C)C)C(=O)OC[C@H](NC(=O)c3cnc4ccccc4n3)C(=O)N[C@H](C)C(=O)N(C)[C@@H]1C(=O)N(C)[C@H](C(C)C)C(=O)OC[C@H](NC(=O)c1cnc3ccccc3n1)C(=O)N[C@H](C)C(=O)N2C,0.25%

row,Compound,"parasite growth, lower = inhibition"
1,Cn1c(=O)c(-c2c(Cl)cccc2Cl)cc2cnc(Nc3cccc(C(=O)O)c3)nc21,-0.0499%
2,COc1ccc(-c2ccc3ncc4c(c3c2)n(-c2ccc(N3CCNCC3)c(C(F)(F)F)c2)c(=O)n4C)cn1,2.81%
3,COc1ccc(-c2cc3c(C)nc(N)nc3n(C3CCC(OCCO)CC3)c2=O)cn1 (stereo not given),-0.346%
4,CC(=NNC(=S)N1CCC1)c1ccccn1,-0.523%
5,COc1cc(C)c2c(Oc3cccc(C(F)(F)F)c3)c(OC)cc(NCCCC(C)N)c2n1 (stereo not given),-0.465%
6,CC(C)n1nc(-c2ccc3oc(N)nc3c2)c2c(N)ncnc21,-0.0305%
7,Cc1cn[nH]c1,23.6%
8,CCS(=O)(=O)Nc1ccc2[nH]c(O)c(C(=Nc3ccc(CN4CCCCC4)cc3)c3ccccc3)c2c1,-0.594%
9,CCN[C@H]1C[C@H](C)S(=O)(=O)c2sc(S(N)(=O)=O)cc21,0.306%
10,O=C1c2ccccc2-[n+]2ccc3c([nH]c4ccccc43)c21,2.4%
11,CCCCN(CCCC)CCC(O)c1cc2c(Cl)cc(Cl)cc2c2cc(C(F)(F)F)ccc12 (stereo not given),-0.281% [at 23.2 µM]
12,COC1=C2C[C@@H](C)C[C@H](OC)[C@@H](O)[C@@H](C)C=C(C)[C@H](OC(N)=O)[C@@H](OC)C=CC=C(C)C(=O)NC(=CC1=O)C2=O,-0.39%
13,CCC(C=C[C@@H]1OC(=O)C=C[C@H]1C)=C[C@H](C)CC=CC(C)=C[C@@H](C)C(=O)[C@@H](C)[C@H](O)[C@@H](C)CC(C)=CC(=O)O,97.6% [at 1.88 µM]
14,COc1ccc2cc3[n+](cc2c1OC)CCc1cc2c(cc1-3)OCO2,-0.889%
15,Cc1cnc(Nc2ccc(CN3CCOCC3)cc2)nc1Nc1cccc(S(=O)(=O)NC(C)(C)C)c1,0.192%
16,CCC[C@H](Nc1nc(-c2ccc(NC(=O)NCC)c(OC)c2)ncc1C)c1cccnc1,1.45%
17,COc1cc(NCc2ccc3nc(N)nc(N)c3c2C)cc(OC)c1OC,-1.45%
18,CN(Cc1cnc2nc(N)nc(N)c2n1)c1ccc(C(=O)N[C@@H](CCC(=O)O)C(=O)O)cc1,-0.378%
19,CC(=O)Nc1nc(C)c(-c2ccc(Cl)c(S(=O)(=O)NCCO)c2)s1,-0.252%
20,Cn1cnc(=N)c2[nH]cnc21,0.26%

# From PubChem BioAssay AID743365 (National Center for Advancing Translational Sciences (NCATS), 2014)
